From PubChem BioAssay AID1508600 (Functional Genomics Laboratory (NCATS/FGL), 2020)
About 3,700 (7%) of roughly 53,000 sequences were called active. The entries come from a sample that favours actives as a whole. A number with no mark means an inactive call.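 Rule for the calls: active = gene knockdowns whose robust z-score for IL-1 alpha signal is at least 2 or at most -2, so actives lie on both sides; inactive = the rest.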

Test: Components of the Cytosolic LPS Sensing Pathway: Gene Identification via Genome-wide siRNA Screen;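 note: robust z of the log signal after scaling to non-targeting control siRNA wells of the plate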
Conditions: RAW264.7 macrophages, IL-1a HTRF, actives lie on both sides, screened at 100 nM (by protocol), cells primed 5 h with Pam3CSK4 first
Method in brief: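 Knockdown: 100 nM siRNA, 48h, RAW264.7. Stimulation: Pam3CSK4 5 h, then LipidA via TransIT-TKO 24 h. Output: supernatant IL-1a HTRF, negative-control-normalized, log robust z-score; viability by CellTiter-Glo.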
Work on “GGAUAUUGAUUCAGUCAAGTT against Rac2” yielded a z-score of -1.16. With GGCAAGAGAAUUCAGAUCUTT against Slc5a1 the z-score was 2.91 (active). With GCUCUCACAGGAUAAGGCUTT against Cryga the z-score was -0.126. “GGCUCUUCUCUCGUCCUUGTT against Nif3l1” gave a z-score of 0.213. With GGGCUCCACAUGUUUGCAUTT against Ehmt1 the z-score was 0.392. GGACAGUUCGUGUUUGGUUTT against Wdfy2 showed a z-score of 0.0956. Sequence CCUUUGUAGGAACAAUUUATT against Phlda1 has a z-score of 0.409. Sequence CCAUGUCAAACACCUUAGUTT against Crebzf has a z-score of 1.26. GGGAACAGGAGAAAACGGATT against Bnipl gave a z-score of 1.2. For GGAGUAUGAAUGCUAUGUCTT against Fsd2, the z-score was -3.24 (active). With GGCCUAAUCGAAAUGUGGCTT against Trim12a the z-score was 0.515. Work on GUGACUCCCAAACUCCUGATT against Olfr1180 yielded a z-score of -1.81. In the case of GGGACUUAAGUGAAGUUCATT against Ogfod2, the z-score was 0.232. Sequence GGGAGGAGAGGACAAAUUATT against Ywhae has a z-score of 1.66. GCGGUUUUGUGUCAGGGACTT against 4833408A19Rik gave a z-score of -0.682. With CCUAGGGACAUUGGUUAUUTT against Sema4f the z-score was 2.16 (active). GCUUUCUUAGCAUUAAAUCTT against Zkscan3 gave a z-score of -0.274. In the case of CCUCGAGUUCGGAAACAGATT against Chd8, the z-score was -1.06. GGAGACUCCAACUACUUCATT against Sycp1 showed a z-score of 1.23. Sequence GGCUUCAUUUACUGUAACGTT against Flrt3 has a z-score of -0.12. With GCUCAAAGUUUGAACUGGCTT against Atxn2l the z-score was 0.153. For GGAGAUUGAACAGUCAAACTT against Pex5, the z-score was 3.01 (active). UAACUGGGCUCACGUUGACTT against Pou2f1 gave a z-score of 0.47. In the case of GGGAUCGUCCAGAUCUAAUTT against Apobec3, the z-score was -0.982. For GGAAGUUUGUAGAGUAUGUTT against Xylt1, the z-score was -0.187. In the case of GCCCUUGGAAUUUACCACUTT against Aldh8a1, the z-score was -0.546. In the case of CCUGACAUUCUUUAAUCCATT against Synb, the z-score was 0.6. For CCUAUGGUAGAAAAAUACUTT against Fundc1, the z-score was -0.252. With CGUGGAAGACAUACAACCCTT against Tmem181a the z-score was 3.03 (active). With GCCUAGUUCUUUAUGCUAUTT against Golga4 the z-score was 4.37 (active). With GGAACGAGAAUCGGAGAUGTT against Mapk8ip3 the z-score was 2.92 (active). Sequence CCAUUCUUGCCUUUGUGCUTT against Cep55 has a z-score of -1.63. For GGUCUCACAGCAGUACUCATT against Clk4, the z-score was -1.46. For GGAUAUCUCGGGUUGAAUUTT against Aurka, the z-score was -1.38. Work on GGAAAGCAGGACAAAAGGCTT against Mettl18 yielded a z-score of 0.346. Work on GGUCUGUGCAAGCAAAUCGTT against Cacng2 yielded a z-score of -0.153. CCUUCUGCGGCUCAGUCUATT against Bach2os gave a z-score of -0.199. For GCUGUUUGAGGUCAUUCAUTT against Urb2, the z-score was 4.71 (active). Work on GGCUUUCCGCGCUAUUGAUTT against Pcmtd2 yielded a z-score of -0.027. With GGUUAUCGGUUGUACAUAUTT against Chd3 the z-score was 1.03. GCUCCCAAGUUUACCCAGCTT against Mybphl showed a z-score of 0.505. Sequence CCCAAGAUCUAAGAGUAUUTT against Rin3 has a z-score of -1.18. In the case of GGACUGUGGAUAACCUGCUTT against Hspb2, the z-score was -2.55 (active). With GGACAGCAAGAUGAAGAUGTT against Il17ra the z-score was -1.32. GCCCUUAUGGACGAAAUUUTT against Ang2 showed a z-score of 0.0523. Work on CCGUAAGAAGGAAAACGCATT against Kcnd1 yielded a z-score of -0.506. CGAAGUGAGAAUUGAAUUUTT against Zp2 showed a z-score of 1.51. Work on GCAUCUAACUACUUGGGCCTT against Hhip yielded a z-score of 1.18. With “GCUGCACGUGAUCAUGGAUTT against Accs” the z-score was 0.852. In the case of GGAAACUGAAAAACAGAGUTT against Xbp1, the z-score was -0.957. In the case of GGUGGUUUAACUGGAUAUUTT against Paip2b, the z-score was -1.95. Work on GCAAUGUUAUUUUCACCAGTT against Slc3a1 yielded a z-score of 0.61. In the case of GCCCACCUAAACCAACAGUTT against Dap, the z-score was 0.989. For GCAGUGUAUAGGUGUACAATT against Krt2, the z-score was 3 (active). In the case of GGUAAAGACUGGAUGGCUATT against Art5, the z-score was 2.14 (active). In the case of GGCCCAGUGACUAUGGAAUTT against Mpnd, the z-score was -2.68 (active). Work on GGUUGUGAGUGAGAACACUTT against Prss35 yielded a z-score of 0.738. GCCUCACUUUGCCAUGCAUTT against Pou4f1 showed a z-score of -1.78. For GGAUGAUAUGGCAUACUUUTT against Fam221a, the z-score was 0.803. Work on GCAAACUGUCCUAUCUUGGTT against Cacna1d yielded a z-score of 0.84. Work on GGCAGAAUCAGUUGAAAUUTT against Terf2ip yielded a z-score of 0.917. For GGUUUGCUACACUUCAGAATT against Xpr1, the z-score was 0.101. In the case of GGAGCUGGAGUACGACUACTT against Tmem30b, the z-score was -0.891. In the case of GGUAAUCAGUAGUGACUUATT against Mkln1, the z-score was 0.229. In the case of CCAUUGAGAUCAGCGACAUTT against Abtb2, the z-score was -0.748. CGAUGCUGUUCUUCAAUGUTT against Krt222 gave a z-score of 1.23. Work on CGUAGAUGUCCUAGAAUUGTT against Rundc1 yielded a z-score of 1.37. GGACAAAGGCUGUAUUUUCTT against Tgm3 gave a z-score of -1.07.
